Bioassay records deposited in PubChem by several laboratories.
Bfl-1 A1 inh: inhibitors of the anti-apoptotic protein A1, read as caspase activation; caspase activation, % (no concentration beside the values); MEF A1-2A-BIM cells, Caspase-Glo 3/7 luminescence, 3 h; percent of clofoctol response, vehicle zero; AID 2462; 330,000 compounds, 0.066% hits;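 active = over half of replicate activation scores above 10%, or exactly half above 10 with the replicate mean above 10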
Beta apoptosis: blocks beta cell apoptosis | INS-1E cytokine-induced death, ATP luminescence, 48 h; percent of positive-control rescue, neutral wells zero | protection from apoptosis, % (test concentration not listed) | 300,000 compounds, 0.8% hits | AID 435005;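 active = Every replicate reaches about 75%, or at least half do and their mean reaches it too, limit read from the data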;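 also: 0% = cytokine-treated negative control wells and 100% = positive control rescue; higher means more ATP so stronger rescue from cytokine killing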
Mdm2-MdmX inh: disrupts the human Mdm2-MdmX interaction. O15151+Q00987. SaOS-2 split-luciferase Mdm2/MdmX complementation, luminescence. inhibition, % at 8 µM. 330,000 compounds, 3% hits. AID 485346;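 active = inhibition of at least 50% at 8 µM in the primary screen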
Target sequence (O15151 whole entry, looked up): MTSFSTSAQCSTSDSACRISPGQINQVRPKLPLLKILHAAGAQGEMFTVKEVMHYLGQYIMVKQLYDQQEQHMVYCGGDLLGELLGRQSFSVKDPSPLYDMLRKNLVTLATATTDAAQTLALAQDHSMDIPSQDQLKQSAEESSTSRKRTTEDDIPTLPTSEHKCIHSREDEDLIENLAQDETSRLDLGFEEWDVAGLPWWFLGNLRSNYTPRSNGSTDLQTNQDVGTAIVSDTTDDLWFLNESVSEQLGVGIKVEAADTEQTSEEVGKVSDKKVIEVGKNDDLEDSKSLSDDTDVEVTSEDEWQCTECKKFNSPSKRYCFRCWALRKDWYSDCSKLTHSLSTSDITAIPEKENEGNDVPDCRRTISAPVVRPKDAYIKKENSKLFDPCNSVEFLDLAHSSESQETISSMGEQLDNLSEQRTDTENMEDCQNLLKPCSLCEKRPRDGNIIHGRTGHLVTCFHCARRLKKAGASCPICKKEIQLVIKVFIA
Target sequence (Q00987 whole entry, looked up): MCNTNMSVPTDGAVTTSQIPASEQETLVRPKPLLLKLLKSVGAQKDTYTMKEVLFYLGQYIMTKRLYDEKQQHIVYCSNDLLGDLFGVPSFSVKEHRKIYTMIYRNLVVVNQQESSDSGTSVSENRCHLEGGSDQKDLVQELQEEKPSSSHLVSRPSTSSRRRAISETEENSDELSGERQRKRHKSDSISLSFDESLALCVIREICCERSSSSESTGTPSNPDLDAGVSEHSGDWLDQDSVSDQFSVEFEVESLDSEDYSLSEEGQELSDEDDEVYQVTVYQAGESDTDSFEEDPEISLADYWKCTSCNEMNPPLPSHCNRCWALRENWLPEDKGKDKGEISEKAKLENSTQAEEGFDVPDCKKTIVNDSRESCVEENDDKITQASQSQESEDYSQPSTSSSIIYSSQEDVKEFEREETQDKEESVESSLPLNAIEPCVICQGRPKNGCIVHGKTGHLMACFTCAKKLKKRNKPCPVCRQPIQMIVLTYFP
Jurkat NFkB inh: inhibitors of the PMA/ionomycin-induced NF-kB reporter in Jurkat cells; inhibition, % at 4 µM; PMA/ionomycin-induced NF-kB luciferase reporter, luminescence; AID 435003; 330,000 compounds, 0.53% hits; in the data active = inhibition above about 50%
NTR1 ag: NTR1 (human) agonism; P30989; NTR1-U2OS beta-arrestin-GFP spot imaging, agonist mode; activation, % at 20 µM; 330,000 compounds, 0.17% hits;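 active = activation at or above 40% of the spot to cytoplasm intensity ratio, with at least 20 cells analyzed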;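 also: 0% = DMSO without peptide and 100% = 100 nM NTR1 peptide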
697 NFkB inh: lowers PMA/ionomycin-induced NF-kB signal in 697 B cells; AID 435022; 697 B-cell NF-kB luciferase reporter, 16 h; inhibition, % at 4 µM; 330,000 compounds, 0.33% hits; in the data active = inhibition above about 35%
Mdm2-MdmX conf: confirmation of human Mdm2/MdmX interaction inhibitors. 10,000 compounds, 55% hits. inhibition, % at 8 µM. shares compounds with Mdm2-MdmX inh. AID 489028. Mdm2-MdmX binding, luminescent assay; in the data active = inhibition above about 40%
Full FLuc ctr: inhibits full-length luciferase, flagging false Mdm2/MdmX hits; AID 504607; SaOS-2 full-length luciferase counterscreen, luminescence; inhibition, % at 8 µM; shares compounds with Mdm2-MdmX inh; 6,200 compounds, 77% hits;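 active = mean inhibition at 8 µM reaching about 37%, which flags the compound as non-specific, limit read from the data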;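 also: p53-null SaOS-2 cells with luciferase driven by a doxycycline-inducible promoter; compound on cells about two nights before reading with doxycycline added after day one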
* marks the source's active call; other numbers are inactive results; nt = no result shown. Most compounds without a hit are left out; they make up all but 3.8% or so of the library.

SMILES | Bfl-1 A1 inh | Beta apoptosis | Mdm2-MdmX inh | Jurkat NFkB inh | NTR1 ag | 697 NFkB inh | Mdm2-MdmX conf | Full FLuc ctr
COc1cc(/C=C/C(=O)OCC(=O)c2ccc(S(=O)(=O)N3CCCCC3)cc2)cc(OC)c1OC | nt | nt | 56* | -11 | -1 | -11 | 34 | nt
COc1ccc(NC(=O)N(C)C[C@H]2Oc3ccc(NC(=O)NC4CCCCC4)cc3C(=O)N([C@H](C)CO)C[C@@H]2C)cc1 | -2 | -1 | 10 | 0 | 3 | 5 | nt | nt
CCCN(C(=O)CSc1ncnc2sccc12)c1c(N)n(Cc2ccccc2)c(=O)[nH]c1=O | 0 | -1 | 17 | 0 | -1 | 14 | nt | nt
O=C(O)c1cccc(S(=O)(=O)Nc2ccc(N3CCCCC3)cc2)c1 | -6 | 3 | 16 | -2 | -1 | -2 | nt | nt
COc1ccc(CNC(=O)c2ccccc2NC(=O)C2=CSCCO2)c(OC)c1 | -1 | nt | 17 | -3 | 2 | 4 | nt | nt
COc1ccccc1N=Nc1ccc(O)c2ncccc12 | -1 | 20 | 68* | -47 | 3 | -58 | 38 | 92*
COCCn1ccc2c(OCC(=O)Nc3cccc(NC(C)=O)c3)cccc2c1=O | -1 | -3 | 9 | 7 | -1 | -16 | nt | nt
Cc1nn(Cc2c(Cl)cccc2Cl)c(C)c1NC(=O)c1cn(-c2ccccc2)nc1-c1ccccc1 | 13* | 106* | 98* | 25 | 5 | -31 | 99* | 37*
Cc1ccccc1CS(=O)(=O)c1ncc(Cl)c(C(=O)Nc2ccc(F)cc2)n1 | 1 | 15 | 100* | nt | -1 | nt | 65* | 52*
O=C(NCCCN1CCCCCC1)c1ccc2c(Cl)c3c(nc2c1)CCCC3 | 0 | 4 | 59* | -5 | -1 | -1 | 21 | nt
C/C=C1\COC(C(=O)NCc2ccccc2)(C(F)(F)F)C=C1C=C1CCCCC1 (centres undefined) | 1 | 0 | 21 | 12 | -1 | -1 | nt | nt
CC1CCC(NC(=O)C2CCC(CNS(=O)(=O)c3cccc4nsnc34)CC2)CC1 (centres undefined) | 0 | 2 | 56* | 18 | -1 | 9 | -5 | nt
O=C(NCc1ccncc1)c1cn(-c2ccccc2)nc1-c1cccnc1 | -1 | 2 | 10 | 11 | 0 | -5 | nt | nt
O=C(NCC1(N2CCCCC2)CCCCC1)c1cccc(S(=O)(=O)Nc2ccc(F)cc2)c1 | 0 | 1 | 4 | -5 | -3 | 7 | nt | nt
Cc1ccc(C)c(OCC(=O)N/N=C/c2c(C)nn(-c3ccccc3)c2Cl)c1C | 0 | -2 | 51* | 22 | 4 | 23 | 35 | nt
COc1ccc2c(CC(=O)Nc3nc(C)cs3)coc2c1 | 0 | -4 | -38 | -9 | 2 | 19 | nt | nt
COc1ccc(CN2CCN(C(c3ccc(F)cc3)c3ccc(F)cc3)CC2)c(OC)c1OC | 0 | nt | 81* | -6 | 12 | 3 | 45* | 69*
CN(Cc1nc(-c2ccc(Cl)cc2)no1)C(=O)c1ccc2c(c1)OCO2 | 0 | -6 | -5 | 12 | 2 | -23 | nt | nt
COc1ccccc1-c1cc(C(=O)NC2CCN(C)CC2)c2ccc(Cl)c(C)c2n1 | 1 | 112* | 99* | 44 | 4 | 20 | 68* | 37*
COc1ccccc1Nc1nnc(SCC(=O)NC(=O)Nc2ccc3c(c2)OCCO3)s1 | -1 | -10 | 68* | 11 | 6 | -4 | 57* | 44*
O=C(CCCN1C(=O)/C(=C\c2ccccc2)SC1=S)Nc1cccc(C(=O)O)c1 | 1 | -4 | 1 | 0 | -1 | 16 | nt | nt
Cc1ccc2c(c1)c(/C=C/c1cc[n+](C)cc1)c(C)n2C | 2 | 90* | 83* | 46 | -4 | -3 | 59* | 49*
CCN(CC)Cc1c(O)ccc2c([N+](=O)[O-])c(C)n(-c3ccc(OC)cc3)c12 | 0 | -20 | 71* | 28 | 1 | -36 | 82* | 51*
